# Assay outcomes from PubChem.
# PI4K2A inh – PI4K2A (human) kinase inhibition; Q9BTU6; purified PI4K2A, ADP-Glo luminescence, 1 h; active compounds read low; activity change, negative = inhibition, % at 76.9 µM; 420,000 compounds, 0.13% hits; AID 1346378; in the data active means activity change below about -50%; inconclusive means mostly about -30% to -49%;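 further: -100% = wells without enzyme as full effect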
# Target sequence (Q9BTU6 whole entry, looked up): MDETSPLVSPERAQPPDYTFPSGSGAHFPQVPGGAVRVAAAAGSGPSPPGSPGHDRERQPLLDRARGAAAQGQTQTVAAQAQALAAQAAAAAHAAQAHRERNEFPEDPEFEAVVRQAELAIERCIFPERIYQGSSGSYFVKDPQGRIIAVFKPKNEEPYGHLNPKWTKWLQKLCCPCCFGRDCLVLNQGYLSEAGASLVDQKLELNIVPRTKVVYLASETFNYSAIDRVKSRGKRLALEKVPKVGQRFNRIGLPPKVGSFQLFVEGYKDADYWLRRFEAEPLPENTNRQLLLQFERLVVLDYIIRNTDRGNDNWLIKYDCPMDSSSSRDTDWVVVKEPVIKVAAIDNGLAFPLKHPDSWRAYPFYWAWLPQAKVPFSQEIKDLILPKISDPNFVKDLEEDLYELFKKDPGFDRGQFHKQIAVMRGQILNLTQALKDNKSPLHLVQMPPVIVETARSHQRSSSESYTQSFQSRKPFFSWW
#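 PI4K2A activity was measured by ADP-Glo luminescence: enzyme (4 ug/mL stock) and phosphatidylinositol (1.2 mM stock) in Tris pH 7.5/MgCl2/EGTA/Triton X-100 buffer were reacted with ATP (300 microM stock) for one hour at ambient temperature.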
# PINK1 expr mod – modulators of PINK1 expression; Potency, µM (highest dose often 76.6 µM), without a hit: at the highest dose activation (PINK1 increase), usual class: activators; 410,000 compounds, 0.2% hits; PINK1 immunofluorescence, high-content cytometry, 24 h; AID 624263; active means well fitted activation curve with a large enough effect; inconclusive means small, poorly fitted or top-dose-only effect; cell line not stated here; further: potency means the concentration at half of the fitted maximal effect; % of control where 0% means no effect; nearly all actives have a fitted effect of over 65% in size
#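 Readout is PINK1 immunofluorescence, quantified alongside mitochondrial, cell and nuclear markers by laser-scanning microplate cytometry. Cells from a stable line were exposed to compound titrations (5 concentrations) for 24 hours, with CCCP controls.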
# Tb PGK inh – inhibitors of T. brucei phosphoglycerate kinase; AID 602233; P07378; Potency, µM (highest dose often 57.5 µM), without a hit: top-dose activity change, negative = inhibition, hits mostly inhibitors; PGK/GAPDH coupled, Kinase-Glo luminescence, 60 min; 380,000 compounds, 0.043% hits; further: potency means the concentration at half of the fitted maximal effect; on the % scale 0 is the no-effect control and ±100 the full control effect; nearly all actives have a fitted effect of over 60% in size
#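 Recombinant glycosomal PGK reaction used 1,3-bisphosphoglycerate generated in-well by GAPDH (100nM final) in 100mM TEA pH 7.6, 5mM MgCl2, 0.01% Tween-20. After 60 minutes at room temperature, ATP was read by Kinase-Glo Plus luminescence end-point.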
# GLS inh – blocks human kidney-isoform glutaminase activity. O94925. 410,000 compounds, 0.21% hits. GLS enzymatic activity, qHTS titration. Potency, µM (doses to about 45.5 µM), for the others: top-dose activity change, negative = inhibition, hits mostly inhibitors. AID 624170; further: potency means the concentration at half of the fitted maximal effect; on the % scale 0 is the no-effect control and ±100 the full control effect
#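 Human kidney-isoform GLS in 45 mM KH2PO4 pH 8.2, 0.02% Tween-20, with compound, started with 1mM L-Glutamine (added stock). Glutamate oxidase/HRP/Amplex red coupled fluorescence read at start and after 30 min at RT.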
# CCT modulator – modulators of cytosolic chaperonin (CCT/TRiC) activity; purified chaperonin ATPase assay, HTRF ADP detection, 30 min; activity change, % (concentration not given with the values), hits read low; 360,000 compounds, 0.3% hits; AID 651819; in the data active means activity change below about -30%; further: on the % scale 0 is the no-effect control and ±100 the full control effect
#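 First, chaperonin was dispensed at 40 nM or 20 nM final depending on batch activity. Next, compounds were pinned at 76 uM and ATP added at 10 uM. After 30 min at 37 °C, ADP detection reagents ran 30 min at ambient temperature.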
# * = called active by the depositor; i = inactive; ? = inconclusive; · = no result given; [ ] = dose if it differs, or a comment. Most compounds without a hit are left out; they make up all but 0.78% or so of the library. Unless noted, the call rests on the fitted dose curve; in most records, active means well fitted curve in the direction sought with a large enough effect; inconclusive means small, poorly fitted or top-dose-only effect, or another doubt; inactive means no such curve, though single readings can be large; an effect the other way counts as inactive or inconclusive.
SMILES,PI4K2A inh,PINK1 expr mod,Tb PGK inh,GLS inh,CCT modulator
Cc1noc(C)c1CC(=O)NCC1Cc2cc(-c3cccc(OC(F)(F)F)c3)ccc2O1 (centres undefined),·,-0.2%,·,·,·
CC(=O)c1c(CC(=O)O)[nH]n(-c2nc3ccccc3s2)c1=O,?,?,-13.3%,-11.1%,-2.7
Cc1c(CN2CCOc3c(O)cc(-c4nc5ccccc5s4)cc3C2)cnn1C,·,1.2%,·,·,·
CSc1ccc(C(=O)N2CCc3c(cnc(C)c3CNC(=O)c3cncs3)C2)cc1,·,-0.4%,·,·,·
Cc1ccc(/C=C/c2nc3ccccc3n2S(=O)(=O)c2ccc(Br)cc2)cc1,-63.5*,1.1%,0.2%,-4.6%,·
Nc1ccc2c(c1)C(=O)c1ccc(N)cc1-2,4.1,2.7%,-3.7%,-12.5%,-61.8*
Cc1ccc(C)c(Oc2cc(NC(=O)CCCn3nc(C)c([N+](=O)[O-])c3C)cc([N+](=O)[O-])c2)c1,13.5,44.7µM*,-3.7%,-20.7%,-2.7
CCOC(=O)c1ccc(Nc2nnc(C(C)(C)C)c(=O)[nH]2)cc1,1.5,25.1µM*,-6.5%,2.1%,-1.5
CC(O)CNc1nc2c(c(=O)n(Cc3ccc(Cl)cc3)c(=O)n2C)n1C (centres undefined),5.1,1.2%,0.1%,11.2µM*,0.9
CCN(CC)CCN1CNC(=S)NC1,-4.9,2.3%,-8.0%,1.6%,-34.3*
Cc1c(C(=O)N(CCO)C(C)C)cnn1-c1ncc2c(n1)-c1ccccc1CCC2,·,-0.4%,·,·,·
CCOc1ccc(CCNC(=O)CCCn2c(=O)c3cccn3c3cccnc32)cc1OCC,-3.2,14.8%,0.0%,-1.0%,-85.8*
CCOC(=O)N1CCN(C(=O)C(CC(C)C)NC(=O)C2CCCCC2)CC1 (centres undefined),10.8,-3.7%,-1.9%,-10.7%,-0.7
C/C(=N/N=C(\C)c1ccccc1O)c1ccccc1O,-2.0,31.6µM*,-7.2%,-11.4%,2.5
O=C(Nc1c(F)cc(F)cc1Br)c1ccco1,-0.3,-0.9%[38.3 µM],5.0%,-1.3%,-101.1*
CCOc1ccc(S(=O)(=O)Nc2ccc(O)c(Sc3ncn[nH]3)c2)cc1,2.9,-0.5%,-1.1%,66.9%,-38.4*
C[N+](C)(C)c1ccc(/C=C/c2ccnc3ccccc23)cc1,·,31.6µM*,·,·,·
COCC(=O)Nc1cc(C(=O)N2CCc3c([nH]c4ccccc34)C2)cc2nc(-c3ccccc3)n(C)c12,·,0.6%,·,·,·
CC1(c2nnc(-c3ccc(Cl)cc3)o2)CC(c2ccc([N+](=O)[O-])cc2)=NO1 (centres undefined),-0.2,1.2%,-5.0%,1.3%,-0.4
Cc1oc(-c2ccccc2NC(=O)C2CCC2)nc1CNC(=O)c1ccc(C#CC(C)(C)O)cc1,·,2.8%,·,·,·
CCOC(=O)c1sc(=NC(=O)c2ccc(C)c(C)c2)n(C)c1C,2.8,0.7%,-3.4%,12.6%,0.4
O=C(O)CCNc1cc(N2CCN(C(=O)c3ccco3)CC2)c2noc3c2c1C(=O)c1ccccc1-3,-61.0*,0.7%,?,5.1%,1.6
COc1ccc(NCN2C(=O)CCC2=O)cc1,7.8,-0.9%,i,?,-3.3
COc1ccc(NC(=O)CN(C)C(=O)CCC2CCCC2)cc1,5.0,2.2%,-12.0%,-8.9%,-35.9*
Cc1ccc(NC(=O)c2cc(C)nc3ccccc23)cc1,0.9,3.0%,-2.8%,-9.0%,1.0
O=C(COC(=O)c1c2c(nc3ccccc13)/C(=C\c1ccco1)CC2)NC1CCCC1,?,2.3%,-17.7%,?,-3.1
CCN1CCCC1CNC(=O)c1cnn(-c2nccc(-c3cc4ccccc4o3)n2)c1C1CC1 (centres undefined),·,1.0%,·,·,·
CCOc1ccccc1N1CCN(C(=O)CN2C(=O)NC3(CCCC3)C2=O)CC1,5.7,-1.1%,6.2%,5.2%,-1.6
